# From PubChem BioAssay AID1159580 (chemical genetic matrix, 2015)
# Where “and” joins values, the source holds several entries; their conditions need not be identical. Identical values can stand only once. The whole screen tested about 5,500 compounds, of which about 2,000 (36%) were called active. Another 18% or so got no clear call; they are omitted. The list shows a part of the results. A number with no mark means an inactive call. Rule as the data show it: active = normalized growth mostly below about 0.91 (no sharp cut-off); inconclusive = no clear call, values can overlap the other calls; inactive = mostly above about 0.92.
# Test: chemical genetic growth profiling, strain panel (AID 1159580);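 also: tested at 20 µM; growth read once vehicle control cultures reached saturation at 30 °C; 1 = growth at the plate median or of vehicle wells; lower values mean less growth of the strain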
# Conditions: S. cerevisiae deletion strains, growth OD
smiles,measurement,setting,value
COC(=O)[C@@]1(C)CCC[C@]2(C)c3ccc(O)c(C(C)C)c3CCC12 (stereo not given in full),normalized growth,"locus YAL021C, strain ccr4, active compounds read low",1.08
same,normalized growth,"locus YAL026C, strain drs2, active compounds read low",0.929
same,normalized growth,"locus YAL030W, strain snc1, active compounds read low",0.85 (active)
same,normalized growth,"locus YBL061C, strain skt5, active compounds read low",0.617 (active)
same,normalized growth,"locus YBR009C, strain hhf1, active compounds read low",0.364 (active)
same,normalized growth,"locus YBR021W, strain FUR4, active compounds read low",0.646 (active)
same,normalized growth,"locus YBR023C, strain chs3, active compounds read low",0.793 (active)
same,normalized growth,"locus YBR171W, strain sec66, active compounds read low",0.946
same,normalized growth,"locus YBR229C, strain ROT2, active compounds read low",0.875 (active)
same,normalized growth,"locus YBR231C, strain swc5, active compounds read low",0.705 (active)
same,normalized growth,"locus YBR279W, strain paf1, active compounds read low",0.941
same,normalized growth,"locus YCL011C, strain gbp2, active compounds read low",0.652 (active)
same,normalized growth,"locus YCL016C, strain dcc1, active compounds read low",0.847 (active)
same,normalized growth,"locus YCL029C, strain bik1, active compounds read low",0.804 (active)
same,normalized growth,"locus YCL069W, strain vba3, active compounds read low",0.977
same,normalized growth,"locus YCR088W, strain abp1, active compounds read low",0.971
same,normalized growth,"locus YDL005C, strain med2, active compounds read low",0.944
same,normalized growth,"locus YDL035C, strain GPR1, active compounds read low",0.912
same,normalized growth,"locus YDL040C, strain nat1, active compounds read low",0.928 (active)
same,normalized growth,"locus YDL074C, strain BRE1, active compounds read low",0.174 (active)
same,normalized growth,"locus YDL101C, strain DUN1, active compounds read low",0.894 (active)
same,normalized growth,"locus YDL185W, strain tfp1, active compounds read low",0.956
same,normalized growth,"locus YDL192W, strain arf1, active compounds read low",0.344 (active)
same,normalized growth,"locus YDR001C, strain nth1, active compounds read low",0.978
same,normalized growth,"locus YDR069C, strain doa4, active compounds read low",0.89 (active)
same,normalized growth,"locus YDR101C, strain arx1, active compounds read low",0.782 (active)
same,normalized growth,"locus YDR137W, strain rgp1, active compounds read low",0.134 (active)
same,normalized growth,"locus YDR159W, strain sac3, active compounds read low",0.29 (active)
same,normalized growth,"locus YDR162C, strain NBP2, active compounds read low",0.595 (active)
same,normalized growth,"locus YDR195W, strain ref2",0.189 (active)
same,normalized growth,"locus YDR297W, strain sur2, active compounds read low",0.566 (active)
same,normalized growth,"locus YDR318W, strain mcm21, active compounds read low",0.788 (active)
same,normalized growth,"locus YDR334W, strain swr1, active compounds read low",0.998
same,normalized growth,"locus YDR335W, strain msn5, active compounds read low",0.965
same,normalized growth,"locus YDR388W, active compounds read low",0.942
same,normalized growth,"locus YDR392W, strain spt3, active compounds read low",0.283 (active)
same,normalized growth,"locus YDR502C, strain sam2, active compounds read low",0.773 (active)
same,normalized growth,"locus YEL003W, strain gim4, active compounds read low",0.929
same,normalized growth,"locus YEL037C, strain rad23, active compounds read low",0.988
same,normalized growth,"locus YEL061C, strain CIN8 (second series), active compounds read low",0.981
same,normalized growth,"locus YEL061C, strain CIN8, active compounds read low",0.803 (active)
same,normalized growth,"locus YER015W, strain faa2, active compounds read low",0.793 (active)
same,normalized growth,"locus YER016W, strain bim1, active compounds read low",0.825 (active)
same,normalized growth,"locus YER110C, active compounds read low",1
same,normalized growth,"locus YER111C, strain swi4, active compounds read low",0.995
same,normalized growth,"locus YER155C, strain BEM2 (second series), active compounds read low",0.891
same,normalized growth,"locus YER155C, strain BEM2, active compounds read low",0.128 (active)
same,normalized growth,"locus YER167W, strain BCK2, active compounds read low",0.796 (active)
same,normalized growth,"locus YFR010W, strain ubp6, active compounds read low",0.952
same,normalized growth,"locus YGL078C, strain dbp3, active compounds read low",0.935
same,normalized growth,"locus YGL086W, strain mad1, active compounds read low",0.729 (active)
same,normalized growth,"locus YGL167C, strain pmr1, active compounds read low",0.374 (active)
same,normalized growth,"locus YGL173C, strain kem1, active compounds read low",0.832 (active)
same,normalized growth,"locus YGL227W, strain vid30, active compounds read low",0.97
same,normalized growth,"locus YGL240W, strain doc1, active compounds read low",0.772 (active)
same,normalized growth,"locus YGL248W, strain PDE1, active compounds read low",0.828 (active)
same,normalized growth,"locus YGL253W, strain hxk2, active compounds read low",0.951
same,normalized growth,"locus YGR135W, strain pre9, active compounds read low",0.957
same,normalized growth,"locus YGR252W, strain gcn5, active compounds read low",0.781
same,normalized growth,"locus YHR013C, strain ard1, active compounds read low",1.01
same,normalized growth,"locus YHR027C, strain rpn1, active compounds read low",0.499 (active)
same,normalized growth,"locus YHR030C, strain SLT2, active compounds read low",0.493 (active) and 0.19 (active)
same,normalized growth,"locus YHR079C, strain IRE1 (second series), active compounds read low",0.927
same,normalized growth,"locus YHR079C, strain IRE1, active compounds read low",0.502 (active)
same,normalized growth,"locus YHR094C, strain hxt1, active compounds read low",0.897 (active)
same,normalized growth,"locus YHR129C, strain ARP1, active compounds read low",0.518 (active)
same,normalized growth,"locus YHR142W, strain chs7, active compounds read low",0.875 (active)
same,normalized growth,"locus YHR200W, strain rpn10, active compounds read low",0.871 (active)
same,normalized growth,"locus YIL066C, strain RNR3, active compounds read low",0.65 (active)
same,normalized growth,"locus YIL073C, strain SPO22, active compounds read low",1.07
same,normalized growth,"locus YIL125W, strain kgd1, active compounds read low",0.693 (active)
same,normalized growth,"locus YIR030C, strain dcg1, active compounds read low",0.954
same,normalized growth,"locus YJL092W, strain hpr5, active compounds read low",0.979
same,normalized growth,"locus YJL095W, strain BCK1 (second series), active compounds read low",0.689 (active)
same,normalized growth,"locus YJL095W, strain BCK1, active compounds read low",0.277 (active) and 0.318 (active)
same,normalized growth,"locus YJL115W, strain asf1, active compounds read low",0.976
same,normalized growth,"locus YJL129C, strain trk1, active compounds read low",0.593 (active)
same,normalized growth,"locus YJL134W, strain LCB3, active compounds read low",0.815 (active)
same,normalized growth,"locus YJL154C, strain vps35, active compounds read low",0.981
same,normalized growth,"locus YJL164C, strain tpk1, active compounds read low",0.78 (active)
same,normalized growth,"locus YJL166W, strain qcr8, active compounds read low",0.563 (active)
same,normalized growth,"locus YJL168C, strain set2, active compounds read low",1
same,normalized growth,"locus YJL187C, strain SWE1 (second series), active compounds read low",0.638 (active)
same,normalized growth,"locus YJL187C, strain SWE1, active compounds read low",0.73 (active)
same,normalized growth,"locus YJR043C, strain POL32, active compounds read low",0.955
